Source: PubChem BioAssay (Broad Institute)
Many of the other results were omitted from the sample, so hits are more common in it than they were.
PD-1 reverse act – reversal of PD-1 mediated T-cell inhibition. primary human CD4 T cells, PD-L1 beads, CellTiter-Glo 96 h. 29,000 tested, under 10 active. activation, % (concentration not given with the values); call rule not given here;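 note: 0% = median vehicle wells and 100% = positive control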
STK33 inh – blocks human STK33 kinase activity. 0.44% of 27,000 active. inhibition, % at 12.5 µM. ADP-Glo luminescence, MBP substrate; in the data active = inhibition above about 20%; inconclusive = no clear call, values can overlap the other calls
Target sequence (Q9BYT3 whole entry, looked up): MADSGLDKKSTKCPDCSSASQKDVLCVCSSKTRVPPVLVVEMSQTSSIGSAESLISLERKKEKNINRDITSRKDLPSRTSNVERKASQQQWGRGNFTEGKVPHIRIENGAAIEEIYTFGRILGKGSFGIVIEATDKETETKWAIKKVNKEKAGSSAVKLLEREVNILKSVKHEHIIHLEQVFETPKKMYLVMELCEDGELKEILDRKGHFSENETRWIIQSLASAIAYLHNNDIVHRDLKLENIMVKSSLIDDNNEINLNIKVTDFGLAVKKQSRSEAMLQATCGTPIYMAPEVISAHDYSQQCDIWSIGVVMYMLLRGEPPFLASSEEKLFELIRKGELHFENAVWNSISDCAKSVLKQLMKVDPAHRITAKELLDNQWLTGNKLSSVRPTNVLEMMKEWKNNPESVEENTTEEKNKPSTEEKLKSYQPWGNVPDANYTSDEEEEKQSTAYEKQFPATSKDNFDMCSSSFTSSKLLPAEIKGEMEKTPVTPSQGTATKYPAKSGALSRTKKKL
NOMO-1 viab – STK33 inhibitor candidate reducing NOMO-1 cell viability | NOMO-1 AML viability, CellTiter-Glo luminescence, 72 h | inhibition, % (no concentration beside the values) | 7.5% of 37,000 active | AID 2330; in the data active = inhibition above about 80%; inconclusive = no clear call, values can overlap the other calls
Numbers without * were called inactive; ? = inconclusive; · = no result shown; ! = repeats disagree.

SMILES	PD-1 reverse act	STK33 inh	NOMO-1 viab
NC(=O)CN1C(=O)C(O)(CC(=O)c2ccc(Cl)cc2Cl)c2ccccc21 (stereo unspecified)	·	-4	-6
O=C1c2ccccc2O[C@@H](c2ccc(Cl)cc2)[C@@H]1O	-3	·	114*
C[C@H]1CN([C@@H](C)CO)C(=O)c2cccc(NC(=O)Nc3ccc4c(c3)OCO4)c2O[C@H]1CN(C)Cc1ccc(C(=O)Nc2ccccc2N)cc1	-1	·	140*
Cn1c(=O)c([N+](=O)[O-])c(NCc2ccco2)c2ccccc21	·	3	·
C[C@@H]1CN([C@H](C)CO)C(=O)Cc2cc(NC(=O)Nc3cccc4ccccc34)ccc2O[C@H]1CN(C)CC1CCCCC1	·	4	9
C[C@H]1CN([C@@H](C)CO)C(=O)Cc2cc(NC(=O)CCC(F)(F)F)ccc2O[C@H]1CN(C)S(=O)(=O)c1ccc(F)cc1	-1	0	126*
C[C@@H]1CCCCO[C@H](CN(C)Cc2ccc(C(=O)Nc3ccccc3N)cc2)[C@@H](C)CN([C@H](C)CO)C(=O)c2cc(NS(=O)(=O)c3cn(C)cn3)ccc2O1	0	·	40
CNC(=O)c1cnc2cc(Cl)ccc2c1OC	0	·	5
CC(=O)OCC(=O)[C@@]1(O)CCC2C3CC[C@@H]4C[C@H](OC(C)=O)CC[C@]4(C)C3C(=O)C[C@@]21C (stereo partly specified)	·	4	-23
Cc1onc(-c2ccccc2)c1C(=O)NCCCn1ccnc1	1	0	3
COc1ccccc1CNC(=O)c1cc(-c2ccccn2)nc2c(Cl)cccc12	·	0	92*
C[C@@H]1CN([C@H](C)CO)C(=O)c2cccc(NC(=O)C3CCCCC3)c2O[C@H]1CN(C)Cc1ccc(Oc2ccccc2)cc1	-2	·	52
C=CC[C@@]12N=C(c3ccc(OCCCO)cc3)O[C@@H]1c1ccccc1N(CCS(=O)(=O)c1ccccc1)C2=O	·	0	·
C[C@@H]1CN([C@H](C)CO)C(=O)c2cccc(NC(=O)c3ccc(-c4nccs4)cc3)c2O[C@H]1CN(C)Cc1ccc(C(F)(F)F)cc1	·	·	84*
O=C(NCc1cccnc1)c1cnn2c1NC(c1ccccc1)CC2C(F)(F)F (stereo unspecified)	0	-1	13
C=C1CC[C@@H]2[C@](C)(CO)[C@H](O)CC[C@@]2(C)[C@@H]1C/C=C1/C(=O)OC[C@H]1O	-14	-1	108*
C[C@@H]1CN([C@@H](C)CO)C(=O)c2cccc(NC(=O)Nc3ccc(C(F)(F)F)cc3)c2O[C@@H]1CN(C)Cc1ccc(C(F)(F)F)cc1	-3	·	?
COc1cc2nc(CCN3C(=O)c4ccccc4C3=O)oc(=O)c2cc1OC	3	-1	8
O=[n+]1cc(-c2ccccc2)n([O-])c2c1CCCC2	1	·	-26
N#CC(C#N)=C(N)Nc1ccccc1	1	-2	31
COc1ccc(CN(C)C[C@@H]2Oc3ccc(NC(=O)CCCCCC(=O)Nc4ccccc4N)cc3CC(=O)N([C@H](C)CO)C[C@@H]2C)cc1	-2	·	124*
CC(C)NC(=O)Nc1ccc2c(c1)CC(=O)N([C@H](C)CO)C[C@@H](C)[C@@H](CN(C)Cc1ccc(-c3ccccc3)cc1)O2	-3	-4	82*
C[C@@H]1CCCCO[C@@H](CN(C)Cc2ccccc2)[C@@H](C)CN([C@H](C)CO)C(=O)c2cc(NS(=O)(=O)c3ccc(F)cc3)ccc2O1	-1	0	22
CCOc1cccc(-c2nnc(SCC(=O)Nc3c(C)cccc3C)n2C)c1	0	3	-10
C[C@@H]1Oc2c(c(O)c3c(c2C(CC(=O)O)c2ccccc2)OC(C)(C)C=C3)C(=O)[C@H]1C (stereo partly specified)	·	-5	·
SMILES	PD-1 reverse act	STK33 inh	NOMO-1 viab
COc1ccc(S(=O)(=O)c2ccc(OC)cc2)cc1	1	·	30
COc1cc2c(cc1OC)CN(C(=O)[C@H]1[C@@H]3C(=O)O[C@@H](c4ccccc4)[C@@H](c4ccccc4)N3[C@@H](c3ccc(OCCO)cc3)[C@]13C(=O)Nc1ccc(C#CC4=CCCCC4)cc13)CC2	·	22*	·
CCOC(=O)c1cnc2c(OC)cccc2c1N1CCC2(CC1)OCCO2	1	-2	39
CCN(CC)C(=O)c1sc(NC(=S)Nc2ccc(Br)cn2)c(C(=O)OC)c1C	·	1	·
C[C@H]1CN([C@@H](C)CO)C(=O)c2cccc(NC(=O)Nc3cccc4ccccc34)c2O[C@H]1CN(C)Cc1ccc(C(=O)Nc2ccccc2N)cc1	-2	·	128*
C[C@@H]1CN([C@@H](C)CO)C(=O)c2cccc(NC(=O)Nc3ccccc3)c2O[C@@H]1CN(C)C(=O)Nc1ccc(C(F)(F)F)cc1	·	·	68
Cc1c(NC(=O)CSc2nc3cc(C(=O)N4CCCC4)ccc3s2)c(=O)n(-c2ccccc2)n1C	2	6	-16
C[C@@H]1CCCCO[C@H](CN(C)Cc2ccc(C(F)(F)F)cc2)[C@@H](C)CN([C@H](C)CO)C(=O)c2cc(NC(=O)CCCCCC(=O)Nc3ccccc3N)ccc2O1	-1	·	131*
C[C@@H]1CN([C@H](C)CO)C(=O)c2cccc(NC(=O)Nc3ccc(F)cc3)c2O[C@H]1CN(C)Cc1ccc(C(F)(F)F)cc1	-5	·	83*
C[C@@H]1CN([C@@H](C)CO)C(=O)Cc2cc(NC(=O)CCC(F)(F)F)ccc2O[C@@H]1CN(C)S(=O)(=O)c1ccccc1	-2	0	17
CC(=O)c1cccc(NC(=O)Cn2nc([N+](=O)[O-])c(Br)c2C)c1	·	1	32
C[C@@H]1CN([C@H](C)CO)C(=O)c2cc(NC(=O)Nc3ccc4c(c3)OCO4)ccc2O[C@H]1CN(C)Cc1ccc(Cl)c(Cl)c1	1	·	49
COc1cc2ncnc(Nc3cccc(Cl)c3)c2cc1OC	1	15	89*!
COc1ccc(CN(C)C[C@@H]2Oc3ccc(NC(=O)Nc4ccccc4)cc3CC(=O)N([C@H](C)CO)C[C@H]2C)cc1	0	-3	-5
C[C@H](CO)N1C[C@H](C)[C@@H](CN(C)C(=O)Nc2ccc(C(F)(F)F)cc2)Oc2c(NC(=O)Nc3cccc4ccccc34)cccc2C1=O	-5	·	100*
C[C@@H]1CN([C@H](C)CO)C(=O)c2cccc(NS(=O)(=O)c3ccccc3)c2O[C@@H]1CN(C)Cc1ccc(-c2ccccc2)cc1	-4	·	61
O=C1c2cccc3cccc(c23)C(=O)N1CCc1cnc[nH]1	2	-4	-22
CC(C)(C)C1CCc2c(sc(NC(=S)NC(=O)c3cc4ccccc4o3)c2C(N)=O)C1 (stereo unspecified)	0	-4	17
CS(=O)(=O)N(CC(=O)Nc1cc(C(F)(F)F)ccc1Cl)c1cccc([N+](=O)[O-])c1	1	-5	31
Cc1nc(-c2ccccc2O)n(CCN2CCOCC2)n1	2	-5	-2
C[C@@H]1CCCCO[C@H](CN(C)Cc2ccc(C(=O)Nc3ccccc3N)cc2)[C@@H](C)CN([C@H](C)CO)C(=O)c2cc(NS(=O)(=O)c3ccc(Cl)cc3)ccc2O1	0	·	127*
C[C@H](CO)N1C[C@H](C)[C@H](CN(C)Cc2ccc(Oc3ccccc3)cc2)Oc2c(NC(=O)c3ccc(-c4nccs4)cc3)cccc2C1=O	-3	·	112*
O=c1c2ccccc2nc(/C=C/c2cc(Br)ccc2O)n1CCCO	-7	1	108*
CCN(CC)C(=O)c1cccc(Cl)c1	0	·	8
CCc1ccc(OCC(=O)Nc2cccnc2)c(Br)c1	1	-10	25
CCCCCCCCC/C=C/CCCCC(=O)C1C(=O)CCC(O)C1=O (stereo unspecified)	0	-8	109*
CCc1c(C)sc(NC(=O)C2CC(c3cc(Cl)c(OC)cc3OC)=NO2)c1C#N (stereo unspecified)	1	2	-1
